# More than one record can exist for a structure, and the calls need not agree. Active and inactive are the calls of the source. The calls were made as follows: active = hit-call score of the fitted dose curve at least 0.9, where 1 is the maximum; inactive = score below 0.9.
# Assays:
# [1] = read-out: Macrophage colony-stimulating factor (MCSF), CSF1 (gene 1435); test: BSK_hDFCGF_MCSF: BioMAP Diversity Plus: hDFCGF Assay for Macrophage colony-stimulating factor (MCSF) Biomarker Activity (AID 2283060); conditions: primary human foreskin fibroblasts; actives raise or lower the signal
# How it was run: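 fibroblasts (human foreskin, primary), 24 h post-dose; M-CSF by ELISA; bidirectional fit, DMSO = baseline.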
# [2] = BSK_hDFCGF_SRB: Viability Assessment in the BioMAP Diversity Plus: hDFCGF Assay (AID 2283061); conditions: primary human foreskin fibroblasts;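 also: cells exposed to compound for 24 h before the read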
# How it was run: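 SRB-based viability read on primary human skin fibroblasts at 24 h: TCA fixation, 0.1% dye, 560 nm. Gain or loss of signal is fitted against the DMSO negative control.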
# [3] = read-out: TIMP metallopeptidase inhibitor 1 (TIMP1), TIMP1 (gene 7076); test: BSK_hDFCGF_TIMP1: BioMAP Diversity Plus: hDFCGF Assay for TIMP metallopeptidase inhibitor 1 (TIMP1) Biomarker Activity (AID 2283062); conditions: primary human foreskin fibroblasts; actives raise or lower the signal
# How it was run: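 Bidirectional curve fitting against DMSO baseline yielded this endpoint, based on ELISA detection of TIMP-1 in primary human foreskin fibroblasts exposed to compound for 24 h.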
# [4] = read-out: Monokine induced gamma interferon (MIG), CXCL9 (gene 4283); test: BSK_hDFCGF_MIG: BioMAP Diversity Plus: hDFCGF Assay for Monokine induced gamma interferon (MIG) Biomarker Activity (AID 2283063); conditions: primary human foreskin fibroblasts; actives raise or lower the signal
# How it was run: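 Endpoint derived by bidirectional fitting relative to DMSO; MIG quantified via ELISA in primary human foreskin fibroblasts harvested 24 h after dosing.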
# [5] = read-out: Matrix Metallopeptidase 1 (MMP1), MMP1 (gene 4312); test: BSK_hDFCGF_MMP1: BioMAP Diversity Plus: hDFCGF Assay for Matrix Metallopeptidase 1 (MMP1) Biomarker Activity (AID 2283064); conditions: primary human foreskin fibroblasts; actives raise or lower the signal
# How it was run: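 hDFCGF primary fibroblasts (human foreskin); chemical added; 24 h; MMP1 by ELISA; bidirectional fit vs DMSO.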
# [6] = read-out: Vascular cell adhesion molecule 1 (VCAM1), VCAM1 (gene 7412); test: BSK_hDFCGF_VCAM1: BioMAP Diversity Plus: hDFCGF Assay for Vascular cell adhesion molecule 1 (VCAM1) Biomarker Activity (AID 2283065); conditions: primary human foreskin fibroblasts; actives raise or lower the signal;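 as to AC50: VCAM-1 protein level quantified by ELISA after 24 h chemical exposure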
# How it was run: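 Measured after 24 h chemical treatment of primary human skin fibroblasts, VCAM-1 was detected by ELISA and concentration-response analysed in both directions versus DMSO vehicle.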
# [7] = read-out: Plasminogen activator inhibitor-1 (PAI1), SERPINE1 (gene 5054); test: BSK_hDFCGF_PAI1: BioMAP Diversity Plus: hDFCGF Assay for Plasminogen activator inhibitor-1 (PAI1) Biomarker Activity (AID 2283066); conditions: primary human foreskin fibroblasts; actives raise or lower the signal
# How it was run: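 PAI-1 levels, determined by ELISA, served as the endpoint in human foreskin fibroblast cultures exposed to compound for 24 h, with DMSO as baseline.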
# [8] = read-out: Intercellular Adhesion Molecule 1 (ICAM1), ICAM1 (gene 3383); test: BSK_KF3CT_ICAM1: BioMAP Diversity Plus: KF3CT Assay for Intercellular Adhesion Molecule 1 (ICAM1) Biomarker Activity (AID 2283067); conditions: primary human keratinocytes with fibroblasts; actives raise or lower the signal
# How it was run: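 Bidirectional curve fitting against a DMSO baseline was applied to ICAM-1 ELISA signal from primary human skin co-cultures harvested 24 h after treatment, with SRB staining of parallel wells for overt cytotoxicity.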
# [9] = read-out: Interferon-gamma inducible Protein 10 (IP10), CXCL10 (gene 3627); test: BSK_KF3CT_IP10: BioMAP Diversity Plus: KF3CT Assay for Interferon-gamma inducible Protein 10 (IP10) Biomarker Activity (AID 2283068); conditions: primary human keratinocytes with fibroblasts; actives raise or lower the signal
# How it was run: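 ELISA read-out of IP-10 after 24 h chemical dosing of human skin primary co-culture (keratinocytes, foreskin fibroblasts). Gain or loss of signal relative to DMSO, bidirectional curve fit.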
# [10] = BSK_KF3CT_SRB: Viability Assessment in the BioMAP Diversity Plus: KF3CT Assay (AID 2283069); conditions: primary human keratinocytes with fibroblasts;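 also: total protein by sulforhodamine B staining as a cytotoxicity measure; read 24 h after compound addition; fitted for both signal gain and loss against DMSO baseline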
# How it was run: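 Keratinocytes co-cultured with foreskin fibroblasts (human primary); chemical added, 24 h; fix 10% TCA, stain 0.1% SRB, A560. Bidirectional fit vs DMSO.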
smiles,measurement,setting,value
O=C(O)C(F)(F)C(F)(F)C(F)(F)C(F)(F)C(F)(F)C(F)(F)C(F)(F)F,outcome,[1],inactive
same,AC50,[2],1.5 µM (active)
same,outcome,[2],inactive
same,outcome,[3],inactive
same,AC50,[4],30 µM (active)
same,outcome,[4],inactive
same,outcome,[5],inactive
same,outcome,[6],inactive
same,outcome,[7],inactive
same,outcome,[8],inactive
same,outcome,[9],inactive
same,outcome,[10],inactive
CCC(C)Nc1c([N+](=O)[O-])cc(C(C)(C)C)cc1[N+](=O)[O-] (stereo not given),AC50,[1],21.5 µM (active)
same,AC50,[2],32.9 µM (active)
same,outcome,[3],inactive
same,outcome,[4],inactive
same,outcome,[5],inactive
same,AC50,[6],15.4 µM (active)
same,AC50,[7],5.08 µM (active)
same,outcome,[8],inactive
same,outcome,[9],inactive
same,outcome,[10],inactive
CC1(c2ccc(Oc3ccccc3)cc2)OC(=O)N(Nc2ccccc2)C1=O (stereo not given),outcome,[1],inactive
same,outcome,[2],inactive
same,outcome,[3],inactive
same,outcome,[4],inactive
same,outcome,[5],inactive
same,outcome,[6],inactive
same,outcome,[7],inactive
same,outcome,[8],inactive
same,outcome,[9],inactive
same,outcome,[10],inactive
O=C(Nc1ccccc1)Nc1cnns1,outcome,[1],inactive
same,outcome,[2],inactive
same,outcome,[3],inactive
same,outcome,[4],inactive
same,outcome,[5],inactive
same,outcome,[6],inactive
same,outcome,[7],inactive
same,outcome,[8],inactive
same,outcome,[9],inactive
same,outcome,[10],inactive
CNC(=O)Oc1ccccc1OC(C)C,outcome,[1],inactive
same,outcome,[2],inactive
same,outcome,[3],inactive
same,outcome,[4],inactive
same,AC50,[5],2.38 µM (active)
same,outcome,[6],inactive
same,outcome,[7],inactive
same,outcome,[8],inactive
same,outcome,[9],inactive
same,outcome,[10],inactive
CCCN(CCC)c1c([N+](=O)[O-])cc(C(F)(F)F)cc1[N+](=O)[O-],AC50,[1],28.6 µM (active)
same,AC50,[2],30.9 µM (active)
same,outcome,[3],inactive
same,outcome,[4],inactive
same,AC50,[5],4.1 µM (active)
same,AC50,[6],7.77 µM (active)
same,AC50,[7],29.4 µM (active)
same,outcome,[8],inactive
same,AC50,[9],28.8 µM (active)
same,outcome,[10],inactive
CC(C)(C)C(O)/C(=C\c1ccc(Cl)cc1Cl)n1cncn1 (stereo not given),AC50,[1],26.5 µM (active)
same,AC50,[2],20 µM (active)
same,AC50,[3],25.7 µM (active)
same,outcome,[4],inactive
same,outcome,[5],inactive
same,AC50,[6],31.6 µM (active)
same,AC50,[7],9.85 µM (active)
same,AC50,[8],34.4 µM (active)
same,AC50,[9],29.7 µM (active)
same,AC50,[10],20 µM (active)
CCOc1nc(NC)nc(NC(=O)NS(=O)(=O)c2ccccc2C(=O)OC)n1,outcome,[1],inactive
same,outcome,[2],inactive
same,AC50,[3],25.5 µM (active)
same,outcome,[4],inactive
same,AC50,[5],20 µM (active)
same,outcome,[6],inactive
same,AC50,[7],5.36 µM (active)
same,outcome,[8],inactive
same,AC50,[9],20 µM (active)
same,outcome,[10],inactive
CC(C)OC(=O)Nc1cccc(Cl)c1,outcome,[1],inactive
same,outcome,[2],inactive
same,outcome,[3],inactive
same,outcome,[4],inactive
same,outcome,[5],inactive
same,outcome,[6],inactive
same,outcome,[7],inactive
same,outcome,[8],inactive
same,outcome,[9],inactive
same,outcome,[10],inactive
CCN(CC)C(=O)SCc1ccc(Cl)cc1,outcome,[1],inactive
same,outcome,[2],inactive
same,outcome,[3],inactive
same,outcome,[4],inactive
same,outcome,[5],inactive
same,outcome,[6],inactive
same,outcome,[7],inactive
same,outcome,[8],inactive
same,outcome,[9],inactive
same,outcome,[10],inactive
CC1(C)C(C=C(Cl)Cl)C1C(=O)OC(C#N)c1ccc(F)c(Oc2ccccc2)c1 (stereo not given),outcome,[1],inactive
same,AC50,[2],31.1 µM (active)
same,outcome,[3],inactive
same,outcome,[4],inactive
same,outcome,[5],inactive
same,outcome,[6],inactive
same,outcome,[7],inactive
same,outcome,[8],inactive
same,outcome,[9],inactive
same,outcome,[10],inactive
C#CCN1C(=O)COc2cc(F)c(N3C(=O)C4=C(CCCC4)C3=O)cc21,outcome,[1],inactive
same,outcome,[2],inactive
same,outcome,[3],inactive
same,outcome,[4],inactive
same,outcome,[5],inactive
same,outcome,[6],inactive
same,outcome,[7],inactive
same,outcome,[8],inactive
same,outcome,[9],inactive
same,outcome,[10],inactive
C[C@H]1[C@H](c2ccc(Cl)cc2)SC(=O)N1C(=O)NC1CCCCC1,AC50,[1],9.15 µM (active)
same,AC50,[2],8.97 µM (active)
same,outcome,[3],inactive
same,outcome,[4],inactive
same,AC50,[5],5.43 µM (active)
same,outcome,[6],inactive
same,outcome,[7],inactive
same,outcome,[8],inactive
same,outcome,[9],inactive
same,outcome,[10],inactive
CNC(=O)/C=C(\C)OP(=O)(OC)OC,outcome,[1],inactive
same,outcome,[2],inactive
same,outcome,[3],inactive
same,outcome,[4],inactive
same,outcome,[5],inactive
same,outcome,[6],inactive
same,outcome,[7],inactive
same,outcome,[8],inactive
same,outcome,[9],inactive
same,outcome,[10],inactive
COc1cc(OC)nc(NC(=O)NS(=O)(=O)c2cc(NC=O)ccc2C(=O)N(C)C)n1,outcome,[1],inactive
same,outcome,[2],inactive
same,outcome,[3],inactive
same,outcome,[4],inactive
same,outcome,[5],inactive
same,outcome,[6],inactive
same,outcome,[7],inactive
same,outcome,[8],inactive
same,outcome,[9],inactive
same,outcome,[10],inactive
O=C1c2ccccc2C(=O)N1SC(Cl)(Cl)Cl,AC50,[1],26 µM (active)
same,AC50,[2],33.1 µM (active)
same,outcome,[3],inactive
same,AC50,[4],18.3 µM (active)
same,outcome,[5],inactive
same,outcome,[6],inactive
same,outcome,[7],inactive
same,outcome,[8],inactive
same,AC50,[9],26.8 µM (active)
same,outcome,[10],inactive
Oc1ccc(Cl)cc1Cc1ccccc1,AC50,[1],14.7 µM (active) [middle of 7 runs]
same,AC50,[6],14.5 µM (active) [middle of 7 runs]
same,AC50,[7],24.5 µM (active) [middle of 6 runs]

# — PubChem BioAssay (EPA / NIEHS)
